This passage reports Potency and activity change, negative = inhibition results from PubChem BioAssay (Tox21).

Experiment [1] addresses Cytochrome P450 1A2 (Homo sapiens) (UniProt P05177). Description: Cytochrome P450 Family 1 Subfamily A Member 2 (CYP1A2) small molecule antagonists: luciferase reporter qHTS assay (AID 1671199). On activity change, negative = inhibition: series mostly up to about 120 µM. Summed up:
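Luminescence readout (relative luminescence units) after luciferin detection reagent, 20 min RT. Preceded by 1 h room-temperature CYP1A2 reaction with NADPH regeneration solution following 10 min compound preincubation with enzyme and proluciferin substrate. Furafylline positive control.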
(A reporter such as luciferase makes a cellular process visible.)

For experiment [2], the target named is Voltage-gated inwardly rectifying potassium channel KCNH2 (Homo sapiens) (UniProt Q12809). The experiment in a line: Human Ether-a-go-go-Related Gene (hERG) channel small molecule antagonists: fluorescence cell-based qHTS assay (AID 1671200).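 On activity change, negative = inhibition: hERG-expressing U2OS cells given a thallium stimulus after FluxOR II dye loading; series mostly up to about 77 µM.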 Summed up: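 Read-out: thallium influx as a surrogate for potassium, tracked as fluorescence (480 nm ex/540 nm em) every second for 2 min after Stimulus Buffer addition in dye-loaded hERG-U2OS cells.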
Voltage-gated inwardly rectifying potassium channel KCNH2 (Homo sapiens), sequence (Q12809 whole entry, looked up): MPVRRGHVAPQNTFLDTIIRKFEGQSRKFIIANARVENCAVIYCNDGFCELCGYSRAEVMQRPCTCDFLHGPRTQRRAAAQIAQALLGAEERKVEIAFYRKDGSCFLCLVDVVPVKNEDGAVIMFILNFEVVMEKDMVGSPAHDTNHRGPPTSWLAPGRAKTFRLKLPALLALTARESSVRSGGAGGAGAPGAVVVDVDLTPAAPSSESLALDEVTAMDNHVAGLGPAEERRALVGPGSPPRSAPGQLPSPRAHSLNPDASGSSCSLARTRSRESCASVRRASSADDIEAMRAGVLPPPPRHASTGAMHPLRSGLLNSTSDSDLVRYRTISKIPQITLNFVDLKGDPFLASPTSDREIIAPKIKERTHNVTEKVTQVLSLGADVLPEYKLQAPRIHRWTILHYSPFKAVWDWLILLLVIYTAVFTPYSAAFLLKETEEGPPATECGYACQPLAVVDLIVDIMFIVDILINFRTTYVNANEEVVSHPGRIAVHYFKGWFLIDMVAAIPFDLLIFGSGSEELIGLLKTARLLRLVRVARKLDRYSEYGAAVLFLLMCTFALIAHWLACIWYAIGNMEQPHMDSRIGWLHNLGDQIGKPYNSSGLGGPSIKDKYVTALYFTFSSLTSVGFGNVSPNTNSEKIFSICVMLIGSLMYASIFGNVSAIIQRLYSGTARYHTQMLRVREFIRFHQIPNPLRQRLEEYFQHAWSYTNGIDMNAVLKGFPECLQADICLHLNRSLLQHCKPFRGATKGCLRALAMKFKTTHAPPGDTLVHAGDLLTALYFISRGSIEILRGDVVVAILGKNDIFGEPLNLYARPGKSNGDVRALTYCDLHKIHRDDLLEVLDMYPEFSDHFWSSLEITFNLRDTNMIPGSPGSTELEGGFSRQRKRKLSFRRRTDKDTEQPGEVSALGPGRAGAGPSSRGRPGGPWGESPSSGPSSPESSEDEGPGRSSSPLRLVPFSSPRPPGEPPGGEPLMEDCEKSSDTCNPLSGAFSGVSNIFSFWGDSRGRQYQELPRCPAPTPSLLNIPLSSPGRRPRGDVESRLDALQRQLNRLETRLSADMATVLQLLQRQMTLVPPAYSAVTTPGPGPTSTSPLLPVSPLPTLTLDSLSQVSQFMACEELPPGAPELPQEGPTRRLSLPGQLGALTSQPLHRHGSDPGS

Experiment [3] deals with Cytochrome P450 3A4 (Homo sapiens) (UniProt P08684). Description: Cytochrome P450 Family 3 Subfamily A Member 4 (CYP3A4) small molecule antagonists: luciferase reporter qHTS assay (AID 1671201). On activity change, negative = inhibition: series mostly up to about 120 µM. Summed up:
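Luminescent readout (RLU) proportional to CYP3A4 activity, from luciferin generated off a proluciferin substrate. Enzyme–substrate mix plus compound 10 min at room temp, NADPH regeneration 1 h, detection reagent 20 min.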

Molecules are shown by their SMILES. “And” between values parts separate entries of the source, which are not always exact repeats. Equal values may be shown once. Inconclusive results are not listed. More than one record can exist for a structure, and the calls need not agree. The source made the active and inactive calls. The call rests on the fitted dose curve; in most records, active means well fitted curve in the direction sought with a large enough effect in the repeat runs; inconclusive means weak or mixed curves; inactive means no such curve, though single readings can be large; an effect the other way counts as inactive or inconclusive.
Further: nearly all actives have a fitted effect of over 50% in size.
On the % scale 0 is the no-effect control and ±100 the full control effect; potency means the concentration at half of the fitted maximal effect.

Cytochrome P450 3A4 (Homo sapiens), sequence (P08684 whole entry, looked up): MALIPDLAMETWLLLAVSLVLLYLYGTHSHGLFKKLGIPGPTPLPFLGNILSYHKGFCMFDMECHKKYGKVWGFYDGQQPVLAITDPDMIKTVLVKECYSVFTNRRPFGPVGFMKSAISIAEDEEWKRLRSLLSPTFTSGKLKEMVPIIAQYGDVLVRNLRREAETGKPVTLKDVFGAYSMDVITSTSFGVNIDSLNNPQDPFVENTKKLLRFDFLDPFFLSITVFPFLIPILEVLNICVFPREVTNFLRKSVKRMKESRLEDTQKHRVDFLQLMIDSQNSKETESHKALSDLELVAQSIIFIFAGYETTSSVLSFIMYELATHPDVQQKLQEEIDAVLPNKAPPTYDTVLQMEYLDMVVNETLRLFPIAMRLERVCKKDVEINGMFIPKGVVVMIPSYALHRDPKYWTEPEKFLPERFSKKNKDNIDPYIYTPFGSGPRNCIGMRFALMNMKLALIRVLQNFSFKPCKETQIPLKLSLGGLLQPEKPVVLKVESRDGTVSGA
Cytochrome P450 1A2 (Homo sapiens), sequence (P05177 whole entry, looked up): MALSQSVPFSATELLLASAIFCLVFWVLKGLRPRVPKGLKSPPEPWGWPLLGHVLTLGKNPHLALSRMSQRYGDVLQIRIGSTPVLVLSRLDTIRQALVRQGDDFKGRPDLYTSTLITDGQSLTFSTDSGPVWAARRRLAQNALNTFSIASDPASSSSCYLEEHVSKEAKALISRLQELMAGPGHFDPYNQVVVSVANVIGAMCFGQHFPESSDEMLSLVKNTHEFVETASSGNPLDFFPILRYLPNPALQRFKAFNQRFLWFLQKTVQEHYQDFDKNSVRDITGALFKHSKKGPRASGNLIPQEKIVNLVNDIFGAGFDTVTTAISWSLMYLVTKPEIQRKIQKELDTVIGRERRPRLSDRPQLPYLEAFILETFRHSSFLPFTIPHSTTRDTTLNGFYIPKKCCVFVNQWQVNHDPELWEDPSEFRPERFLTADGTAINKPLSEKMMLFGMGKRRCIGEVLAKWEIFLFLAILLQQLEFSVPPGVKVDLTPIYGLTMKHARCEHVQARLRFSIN

With `COc1ccc(CCN(C)CCCC(C#N)(c2ccc(OC)c(OC)c2)C(C)C)cc1OC` (configuration not stated), the Potency result in experiment [1] is “inactive”.
For the compound `O=S(=O)(O)c1ccc2nc(-c3ccccc3)[nH]c2c1`, the Potency in experiment [1] was 26.9 µM (active) and 19.5 µM (active). In addition, the Potency result in experiment [2] was “inactive”.
Consider `Cc1ccc(S(=O)(=O)Oc2ccc(N=Nc3ccc(-c4ccc(N=Nc5c(O)ccc6cc(S(=O)(=O)O)cc(S(=O)(=O)O)c56)c(C)c4)cc3C)cc2)cc1`, for which, in experiment [1], the Potency is 56.6 µM (active) and 23.2 µM (active). Also, the Potency entry in experiment [2] is “inactive”.
As for `Cc1scc2c1N(C(=O)CN1CCN(C)CC1)c1ccccc1NC2=O`, the Potency entry in experiment [1] and in experiment [2] was “inactive” in each case.
Take `CCOc1ccc2c(c1)C(C)=CC(C)(C)N2`: the Potency in experiment [1] is 39.7 µM (active) and 31.7 µM (active); in experiment [3], 12.6 µM (active) and 17.8 µM (active). The Potency entry in experiment [2] was “inactive”.
For the compound `CCN(CC)C(=S)SSC(=S)N(CC)CC`, the Potency in experiment [1] is 31.7 µM (active) and 21.3 µM (active) and 6.45 µM (active); in experiment [2] it was 41 µM (active) and inactive.
`CC1=C(C=O)C(C)(C)CC=C1`: the Potency entry in experiment [1] and in experiment [2] was “inactive” in each case.
For the compound `Cc1c(O)cccc1C(=O)N[C@@H](CSc1ccccc1)[C@H](O)CN1C[C@H]2CCCC[C@H]2C[C@H]1C(=O)NC(C)(C)C`, the Potency entry in experiment [1] and in experiment [2] was “inactive” in each case.
`Nc1nc2ccccc2[nH]1`: the Potency entry in experiment [1], in experiment [2] and in experiment [3] was “inactive” in each case.
Turning to `CC[C@H]1CN2CCc3cc(OC)c(OC)cc3[C@@H]2C[C@@H]1C[C@H]1NCCc2cc(OC)c(OC)cc21`, the Potency entry in experiment [1] was “inactive”.
`O=C1Nc2ccccc2C1(c1ccc(O)cc1)c1ccc(O)cc1`: the Potency entry in experiment [1] and in experiment [2] was “inactive” each time.
`c1cnc2cc3c(cc2n1)C1CNCC3C1`: the Potency result in experiment [1] and in experiment [2] was “inactive” throughout.
For the compound `CCCCCCCCCCCCCCCCCl`, in experiment [1], the Potency result is “inactive”. Further, the activity change, negative = inhibition is -0.466% [at 15.8 µM] (inactive) in experiment [2] and 3.48% [at 23.6 µM] (inactive) in experiment [3].
With `C=CS(=O)(=O)O`, the Potency result in experiment [1] and in experiment [2] was “inactive” in each case.
As to `CC(=O)O[C@]1(C(C)=O)CC[C@H]2[C@@H]3C[C@H](C)C4=CC(=O)CC[C@]4(C)[C@H]3CC[C@@]21C`, the Potency entry in experiment [1] and in experiment [2] was “inactive” each time.
Consider `CC(=O)CC(C)=O`, for which the Potency result in experiment [1], in experiment [2] and in experiment [3] was “inactive” in each case.
As to `C/C=C/c1ccc(OCC)c(O)c1`, the Potency in experiment [1] is 7.1 µM (active) and 7.96 µM (active). In experiment [2], the Potency result was “inactive”.
As for `COC(=O)[C@H]1[C@H]2C[C@@H]3c4[nH]c5cc(OC)ccc5c4CCN3C[C@H]2C[C@@H](OC(=O)c2cc(OC)c(OC)c(OC)c2)[C@@H]1OC`, the Potency in experiment [1] was 32.6 µM (active) and inactive; in experiment [2], 3.46 µM (active) and 6.34 µM (active) and 10.7 µM (active).
For `CC(C)(c1ccccc1)c1ccc(Nc2ccc(C(C)(C)c3ccccc3)cc2)cc1`, the Potency result in experiment [1] and in experiment [2] was “inactive” in each case.
For `CC1=CC(=O)c2ccccc2C1=O`, the Potency is 1.78 µM (active) and 2.75 µM (active) in experiment [1]; 3.89 µM (active) and 7.56 µM (active) in experiment [2].
On to `CC1COc2c(N3CCN(C)CC3)c(F)cc3c(=O)c(C(=O)O)cn1c23` (configuration not stated), for which the Potency result in experiment [1] and in experiment [2] was “inactive” each time.
`Oc1c(Cl)cc(Cl)c(Cl)c1Cc1c(O)c(Cl)cc(Cl)c1Cl`: the Potency result in experiment [1], in experiment [2] and in experiment [3] was “inactive” each time.
Take `Oc1ccc(Cl)cc1Cc1cc(Cl)ccc1O`: the Potency in experiment [1] was 36.2 µM (active) and 39.9 µM (active) and 15.5 µM (active). Also, the Potency entry in experiment [2] is “inactive”.
As to `CCCCCC(=O)O[C@]1(C(C)=O)CC[C@H]2[C@@H]3CCC4=CC(=O)CC[C@]4(C)[C@H]3CC[C@@]21C`, in experiment [1], the Potency entry was “inactive”. In experiment [2], the Potency was 19.4 µM (active).
On the same counts, the results for `COC(c1ccccc1)(c1ccccc1)[C@H](Oc1nc(C)cc(C)n1)C(=O)O` are 17.4 µM (active) and “inactive”.
With `O=C1NCC2(CCN(CCc3ccccc3)CC2)O1`, the Potency result in experiment [1], in experiment [2] and in experiment [3] was “inactive” each time.
In the case of `OCC(CO)N[C@H]1C[C@](O)(CO)[C@@H](O)[C@H](O)[C@H]1O`, the Potency result in experiment [1], in experiment [2] and in experiment [3] was “inactive” each time.
Take `CC(C)(C)NCC(O)COc1ccccc1OCC1CCCO1` (configuration not stated): the Potency entry in experiment [1], in experiment [2] and in experiment [3] was “inactive” each time.
For `CCCCC(CC)COC(=O)CC(C(=O)OCC(CC)CCCC)S(=O)(=O)O` (configuration not stated), the Potency in experiment [1] was 63.3 µM (active). Also, the Potency entry in experiment [2] was “inactive”.
For `Cc1ccc(-c2cc(C(F)(F)F)nn2-c2ccc(S(N)(=O)=O)cc2)cc1`, the Potency result in experiment [1] was “inactive”.
In the case of `CC(C)CCOC(=O)c1ccc(N(C)C)cc1`, the Potency in experiment [1] is 2.88 µM (active). Moreover, the Potency result in experiment [2] and in experiment [3] was “inactive” throughout.
For the compound `CN(C)c1ccc(C(=C2C=CC(=[N+](C)C)C=C2)c2ccccc2)cc1`, the Potency in experiment [1] was 15.9 µM (active) and 13.8 µM (active); in experiment [2], 4.25 µM (active) [middle of 4 runs].
In the case of `NC(N)=NC(=O)Cc1c(Cl)cccc1Cl`, the Potency entry in experiment [1] and in experiment [2] was “inactive” in each case.
For `COC(=O)c1cccc(C(=O)OC)c1`, in experiment [1], the Potency is 12.4 µM (active) and 11.2 µM (active). In addition, the Potency result in experiment [2] and in experiment [3] was “inactive” each time.
For the compound `NNCCc1ccccc1`, in experiment [1], the Potency is 11.3 µM (active) and 17.4 µM (active). Besides, the Potency entry in experiment [2] was “inactive”.
In the case of `C1COC(NC(C2CC2)C2CC2)=N1`, the Potency entry in experiment [1], in experiment [2] and in experiment [3] was “inactive” throughout.
Regarding `CCC(C)(Oc1ccc(C2(c3ccc(OC(C)(CC)C(=O)O)cc3)CCCCC2)cc1)C(=O)O` (configuration not stated), the Potency entry in experiment [1], in experiment [2] and in experiment [3] was “inactive” in each case.
As to `CC(C)(C)c1ccccc1`, the Potency in experiment [1] was 20 µM (active). Also, the Potency entry in experiment [2] and in experiment [3] was “inactive” each time.
For `CC(C)(O)CCC(C)(C)O`, the Potency result in experiment [1], in experiment [2] and in experiment [3] was “inactive” in each case.
Take `CC(=O)OCC1=C(C(=O)O)N2C(=O)[C@@H](NC(=O)Cc3cccs3)[C@H]2SC1`: the Potency result in experiment [1], in experiment [2] and in experiment [3] was “inactive” throughout.
